We go through 53 compounds from PubChem BioAssay AID651903 (Broad Institute, 2012).

About 1,100 (5%) of roughly 22,000 compounds were called active. Cut-off read from the data, not from the text of the source: active = activity score above about 55%; inconclusive = no clear call, values can overlap the other calls; inactive = below that. What follows is part of a selection rich in actives, with near analogues and random picks from the rest.

This assay can be described thus: T. cruzi growth inside host cells – cell-based, plate reader, single point, set 2, primary screen (AID 651903).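 Note: parasites and compound incubated about four days before reading; 0% = median of neutral control wells.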 Conditions: intracellular Trypanosoma cruzi in host cells, at 5.01 µM, hits give high values.
As for `C[C@H]1CN([C@@H](C)CO)C(=O)c2cccc(NC(=O)CCCCCC(=O)Nc3ccccc3N)c2O[C@@H]1CN(C)CC1CCCCC1`, the activity score (inhibition) is 81.9% (active).

Turning to `CCCC(O)C#Cc1cnc2c(c1)C(=O)N([C@H](C)CO)C[C@H](C)[C@H](CN(C)Cc1ccc(F)cc1)O2` (stereo partly drawn), the activity score (inhibition) is 18.5% (inactive).

As to `C[C@@H]1CN([C@@H](C)CO)C(=O)c2cccc(NC(=O)Nc3ccc4c(c3)OCO4)c2O[C@@H]1CN(C)C(=O)Nc1ccc(F)cc1`, the activity score (inhibition) is -15.6% (inactive).

Regarding `COc1ccc(S(=O)(=O)N(C)C[C@@H]2Oc3ccc(NC(=O)C4CC4)cc3CC(=O)N([C@@H](C)CO)C[C@@H]2C)cc1`, the activity score (inhibition) was -7.17% (inactive).

As to `O=C(NO)c1cccc(C(=O)N/N=C/c2cccnc2Cl)c1`, the activity score (inhibition) was 1.22% (inactive).

As to `Cc1ccc(S(=O)(=O)Nc2ccc3c(c2)CC(=O)N([C@@H](C)CO)C[C@@H](C)[C@@H](CN(C)S(=O)(=O)c2ccccc2)O3)cc1`, the activity score (inhibition) was 52% (inactive).

In the case of `Cc1noc(C)c1NC(=O)N(C)C[C@@H]1Oc2ccc(NC(=O)Nc3ccc(C(F)(F)F)cc3)cc2C(=O)N([C@H](C)CO)C[C@@H]1C`, the activity score (inhibition) was 0.983% (inactive).

Regarding `C[C@@H]1CN([C@H](C)CO)C(=O)c2cc(NC(=O)Nc3ccccc3)ccc2O[C@H]1CN(C)Cc1ccc(Cl)c(Cl)c1`, the activity score (inhibition) was -34% (inactive).

Turning to `COc1ccc(S(=O)(=O)N(C)C[C@H]2OCc3cnnn3CCCC(=O)N([C@H](C)CO)C[C@H]2C)cc1`, the activity score (inhibition) was 0.901% (inactive).

In the case of `COc1cc(/C=N\NC(=O)CCCCCCC(=O)NO)c(Br)cc1O`, the activity score (inhibition) was 22.6% (inactive).

On to `CC(C)NC(=O)Nc1ccc2c(c1)C(=O)N([C@H](C)CO)C[C@H](C)[C@H](CN(C)C(=O)Nc1ccc(C(F)(F)F)cc1)OCCCC[C@@H](C)O2`, for which the activity score (inhibition) is 56.9% (active).

With `COc1ccc(CN(C)C[C@H]2Oc3c(NC(=O)c4ccncc4)cccc3C(=O)N([C@H](C)CO)C[C@@H]2C)cc1`, the activity score (inhibition) is 80.9% (active).

With `Cc1noc(C)c1NC(=O)Nc1ccc2c(c1)C(=O)N([C@@H](C)CO)C[C@H](C)[C@H](CN(C)CC1CCCCC1)O2`, the activity score (inhibition) is 7.21% (inactive).

Regarding `C[C@@H]1CN([C@H](C)CO)C(=O)c2cccc(NC(=O)c3nc4ccccc4s3)c2O[C@H]1CN(C)S(=O)(=O)c1ccc(Cl)cc1`, the activity score (inhibition) is 67.6% (active).

Turning to `C[C@H]1CN([C@@H](C)CO)C(=O)CCCn2nncc2CO[C@@H]1CN(C)S(=O)(=O)c1ccccc1C#N`, the activity score (inhibition) was -9.5% (inactive).

For the compound `C[C@@H]1CN([C@@H](C)CO)C(=O)c2cc(NC(=O)Nc3ccc4c(c3)OCO4)ccc2O[C@@H]1CN(C)Cc1ccc(Oc2ccccc2)cc1`, the activity score (inhibition) is 17.5% (inactive).

Regarding `C[C@@H]1CN([C@H](C)CO)C(=O)c2cccc(NC(=O)c3nc4ccccc4s3)c2O[C@@H]1CN(C)Cc1ccc(Oc2ccccc2)cc1`, the activity score (inhibition) was 24.2% (inactive).

For `Cc1noc(C)c1NC(=O)Nc1ccc2c(c1)CC(=O)N([C@@H](C)CO)C[C@H](C)[C@@H](CN(C)CC1CCCCC1)O2`, the activity score (inhibition) was 4.18% (inactive).

On to `C[C@@H]1CN([C@H](C)CO)C(=O)Cc2cc(NC(=O)NC3CCCCC3)ccc2O[C@H]1CN(C)Cc1ccc(Cl)c(Cl)c1`, for which the activity score (inhibition) is 7.26% (inactive).

With `C[C@H]1CN([C@@H](C)CO)C(=O)Cc2cc(NC(=O)Cc3cn(C)c4ccccc34)ccc2O[C@@H]1CN(C)Cc1ccccc1`, the activity score (inhibition) is 57.4% (active).

In the case of `CC(C)NC(=O)Nc1cccc2c1O[C@@H](CN(C)S(=O)(=O)c1ccc(F)cc1)[C@@H](C)CN([C@H](C)CO)C2=O`, the activity score (inhibition) is -25.4% (inactive).

As for `C[C@H]1CN([C@@H](C)CO)C(=O)Cc2cc(NS(=O)(=O)c3ccc(Cl)cc3)ccc2O[C@H]1CN(C)S(C)(=O)=O`, the activity score (inhibition) was -19.4% (inactive).

As for `C[C@@H]1CN([C@H](C)CO)C(=O)c2cccc(NC(=O)Nc3ccc(F)cc3)c2O[C@@H]1CN(C)Cc1ccc(C(F)(F)F)cc1`, the activity score (inhibition) is -18.6% (inactive).

For the compound `C[C@H]1CN([C@@H](C)CO)C(=O)Cc2cc(NS(C)(=O)=O)ccc2O[C@@H]1CN(C)S(=O)(=O)c1ccc(Cl)cc1`, the activity score (inhibition) is 2.12% (inactive).

In the case of `COc1ccc(-c2cnc3c(c2)C(=O)N([C@H](C)CO)C[C@H](C)[C@H](CN(C)S(=O)(=O)c2ccccc2)O3)cc1`, the activity score (inhibition) was 26.3% (inactive).

For `C[C@@H]1CN([C@@H](C)CO)C(=O)c2cccc(NC(=O)CCCCCC(=O)Nc3ccccc3N)c2O[C@@H]1CN(C)CC1CCCCC1`, the activity score (inhibition) was 17.2% (inactive).

On to `C[C@@H]1CN([C@H](C)CO)C(=O)Cc2cc(NS(=O)(=O)c3ccc(Cl)cc3)ccc2O[C@@H]1CN(C)S(=O)(=O)c1ccc(Cl)cc1`, for which the activity score (inhibition) is 67.3% (active).

Regarding `COc1ccc(CN(C)C[C@@H]2Oc3c(NC(=O)C4CC4)cccc3C(=O)N([C@@H](C)CO)C[C@H]2C)cc1`, the activity score (inhibition) was -27.5% (inactive).

In the case of `CC(C)NC(=O)Nc1cccc2c1O[C@H](CN(C)CC1CCCCC1)[C@H](C)CN([C@H](C)CO)C2=O`, the activity score (inhibition) is -12% (inactive).

Turning to `C[C@@H]1CN([C@@H](C)CO)C(=O)c2cccc(NC(=O)Nc3ccc(F)cc3)c2O[C@@H]1CN(C)C(=O)Nc1ccccc1`, the activity score (inhibition) is -2.37% (inactive).

Regarding `Cc1ccc(S(=O)(=O)N(C)C[C@@H]2Oc3ncc(-c4cc5ccccc5o4)cc3C(=O)N([C@H](C)CO)C[C@@H]2C)cc1`, the activity score (inhibition) was 76.5% (active).

Consider `C[C@@H]1CN([C@H](C)CO)C(=O)Cc2cc(NC(=O)Nc3ccc(F)cc3)ccc2O[C@@H]1CN(C)C(=O)Nc1ccc2c(c1)OCO2`, for which the activity score (inhibition) was -18.5% (inactive).

Turning to `C[C@H]1CN([C@@H](C)CO)C(=O)c2cccc(NC(=O)Nc3ccc(C(F)(F)F)cc3)c2O[C@H]1CN(C)S(=O)(=O)c1ccccc1`, the activity score (inhibition) was 11.5% (inactive).

With `C[C@@H]1CN([C@@H](C)CO)C(=O)c2cccc(NC(=O)Nc3ccc(C(F)(F)F)cc3)c2O[C@@H]1CN(C)S(=O)(=O)c1ccc(F)cc1`, the activity score (inhibition) is 71.6% (active).

With `C[C@H]1CN([C@@H](C)CO)C(=O)Cc2cc(NC(=O)Nc3ccccc3)ccc2O[C@H]1CN(C)Cc1ccncc1`, the activity score (inhibition) was 6.16% (inactive).

For the compound `C[C@@H]1CN([C@H](C)CO)C(=O)c2cc(NC(=O)c3ccncc3)ccc2O[C@H]1CN(C)Cc1ccc(Oc2ccccc2)cc1`, the activity score (inhibition) was 85.4% (active).

Turning to `C[C@@H]1CN([C@@H](C)CO)C(=O)c2cccc(NC(=O)C3CCOCC3)c2O[C@H]1CN(C)C(=O)NC1CCCCC1`, the activity score (inhibition) was 2.53% (inactive).

For the compound `C[C@@H]1CN([C@H](C)CO)C(=O)c2cc(NC(=O)Cc3cn(C)c4ccccc34)ccc2O[C@H]1CN(C)S(C)(=O)=O`, the activity score (inhibition) was -9.14% (inactive).

Consider `COc1ccc(CN(C)C[C@@H]2Oc3ccc(NS(=O)(=O)c4ccc(OC)cc4)cc3C(=O)N([C@H](C)CO)C[C@H]2C)cc1`, for which the activity score (inhibition) is 3.29% (inactive).

Take `C[C@@H]1CN([C@H](C)CO)C(=O)Cc2cc(NC(=O)Nc3ccc(F)cc3)ccc2O[C@@H]1CN(C)Cc1ccc2c(c1)OCO2`: the activity score (inhibition) is 1.98% (inactive).

For the compound `C[C@@H]1CN([C@H](C)CO)C(=O)Cc2cc(NC(=O)Nc3ccc(C(F)(F)F)cc3)ccc2O[C@@H]1CN(C)S(=O)(=O)c1ccccc1`, the activity score (inhibition) was 70% (active).

For the compound `CNC[C@H]1Oc2ccc(NS(=O)(=O)c3ccc(F)cc3)cc2C(=O)N([C@@H](C)CO)C[C@@H]1C`, the activity score (inhibition) was -7.11% (inactive).

In the case of `Cc1cc(C(=O)Nc2cccc3c2O[C@@H](CN(C)S(=O)(=O)c2ccc(F)cc2)[C@@H](C)CN([C@H](C)CO)C3=O)n(C)n1`, the activity score (inhibition) is 32.3% (inactive).

On to `C[C@H](CO)N1C[C@H](C)[C@H](CN(C)Cc2ccncc2)Oc2ccc(NC(=O)Cc3cn(C)c4ccccc34)cc2CC1=O`, for which the activity score (inhibition) was 4.58% (inactive).

As for `C[C@H]1CN([C@@H](C)CO)C(=O)c2cccc(NC(=O)c3cnccn3)c2O[C@@H]1CN(C)Cc1ccc(Oc2ccccc2)cc1`, the activity score (inhibition) is 38.8% (inactive).

Turning to `C[C@H]1CN([C@@H](C)CO)C(=O)Cc2cc(NC(=O)C3CC3)ccc2O[C@@H]1CN(C)C(=O)NC1CCCCC1`, the activity score (inhibition) is -11% (inactive).

As to `Cc1noc(C)c1NC(=O)Nc1ccc2c(c1)C(=O)N([C@H](C)CO)C[C@H](C)[C@@H](CN(C)C(=O)Nc1ccccc1)O2`, the activity score (inhibition) was -16.8% (inactive).

For the compound `C[C@H]1CN([C@@H](C)CO)C(=O)Cc2cc(NC(=O)Cc3ccccc3)ccc2O[C@@H]1CN(C)Cc1ccc(Cl)c(Cl)c1`, the activity score (inhibition) is 41.9% (inactive).

As for `C[C@@H]1CN([C@H](C)CO)C(=O)c2cccc(NS(=O)(=O)c3ccc(F)cc3)c2O[C@@H]1CN(C)C(=O)Nc1ccc(C(F)(F)F)cc1`, the activity score (inhibition) is 65.8% (active).

Regarding `COc1ccc(S(=O)(=O)Nc2ccc3c(c2)CC(=O)N([C@@H](C)CO)C[C@@H](C)[C@@H](CN(C)Cc2ccc(C(=O)Nc4ccccc4N)cc2)O3)cc1`, the activity score (inhibition) was 54% (inactive).

Regarding `C[C@H]1CN([C@@H](C)CO)C(=O)Cc2cc(NC(=O)Nc3ccc(F)cc3)ccc2O[C@H]1CN(C)S(=O)(=O)c1ccccc1`, the activity score (inhibition) was 10.9% (inactive).

For the compound `COc1ccc(NC(=O)Nc2ccc3c(c2)C(=O)N([C@@H](C)CO)C[C@H](C)[C@@H](CN(C)S(=O)(=O)c2ccc(Cl)cc2)O3)cc1`, the activity score (inhibition) is 16.5% (inactive).

On to `C[C@@H]1CN([C@H](C)CO)C(=O)Cc2cc(NC(=O)c3ccncc3)ccc2O[C@@H]1CN(C)Cc1ccncc1`, for which the activity score (inhibition) was -11.9% (inactive).
